Compound activity: PubChem, National Center for Advancing Translational Sciences (NCATS)
An excerpt weighted towards active compounds, which were near 3.7% of everything screened.
BRCA1 expr up = BRCA1 expression activation; MCF7-BRCA1-FFLuc reporter, luminescence, 48 h; response scale: scaled: vehicle 0%, 10 µM genistein 100%; Potency, µM (top dose mostly 46.1 µM), without a hit: at the top dose activation, most hits filed as activators; actives 1.1% (n = 380,000); AID 624202; further: potency means the concentration at half of the fitted maximal effect; nearly all actives have a fitted effect of over 80% in size
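Compounds are tested at multiple concentrations on MCF7 BRCA1-luciferase reporter cells seeded at 2000 per well; after 48 h, a single luminescence end-point is taken and curves fitted to the normalized data.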
RGS4 inhibitor = blocks human RGS4-accelerated GTP hydrolysis; Potency, µM (doses to about 114 µM), for the others: at the top dose activity change, negative = inhibition, hits mostly inhibitors; P49798; Transcreener GDP fluorescence polarization, RGS4-accelerated GTP hydrolysis; actives 0.039% (n = 390,000); further: potency means the concentration at half of the fitted maximal effect; on the % scale 0 is the no-effect control and ±100 the full control effect; nearly all actives have a fitted effect of over 75% in size
Target sequence (P49798 whole entry, looked up): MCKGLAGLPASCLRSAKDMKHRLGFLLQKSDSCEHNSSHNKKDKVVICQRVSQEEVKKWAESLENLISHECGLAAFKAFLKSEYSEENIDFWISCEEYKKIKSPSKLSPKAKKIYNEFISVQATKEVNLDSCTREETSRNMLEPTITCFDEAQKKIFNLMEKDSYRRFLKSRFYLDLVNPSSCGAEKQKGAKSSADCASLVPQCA
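MLSMR compounds (23 nl, pin-transferred) preincubated 10 min at room temperature with a 500nM (2x) first reagent, then RGS4 at 900nM (2x) plus Transcreener GDP mix added; fluorescence polarization (620/688 nm) read before and after 90 min at 30 °C.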
B2AR arrestin = recruits beta-arrestin to the human beta2-adrenergic receptor. beta-arrestin recruitment to beta2AR, cell-based reporter. P07550. Potency, µM (series often up to 46.1 µM), without a hit: at the highest dose activation, most hits filed as activators. actives 0.02% (n = 330,000);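 further: potency means the concentration at half of the fitted maximal effect; 0% = DMSO controls and full agonism = EC100 isoproterenol or metaproterenol; nearly all actives have a fitted effect of over 65% in size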
Target sequence (P07550 whole entry, looked up): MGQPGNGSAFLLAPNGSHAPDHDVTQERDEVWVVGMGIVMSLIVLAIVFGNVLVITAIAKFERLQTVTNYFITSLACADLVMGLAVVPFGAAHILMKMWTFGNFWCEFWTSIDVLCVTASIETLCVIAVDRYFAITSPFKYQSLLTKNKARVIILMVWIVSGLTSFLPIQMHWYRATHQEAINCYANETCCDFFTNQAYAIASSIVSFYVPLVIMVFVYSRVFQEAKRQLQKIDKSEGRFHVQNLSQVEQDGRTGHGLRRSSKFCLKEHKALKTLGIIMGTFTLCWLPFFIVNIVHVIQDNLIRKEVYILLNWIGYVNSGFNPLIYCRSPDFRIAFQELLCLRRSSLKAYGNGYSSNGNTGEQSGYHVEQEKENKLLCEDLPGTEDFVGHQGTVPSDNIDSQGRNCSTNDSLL
D3 antag = antagonists of human D3 dopamine receptor; P35462; max response, negative = inhibition, %; actives 2.5% (n = 360,000); AID 652054; D3R cells, DiscoveRx beta-arrestin luminescence, antagonist mode; active compounds read low; in the data active means max response below about -50%; inconclusive means no clear call, values can overlap the other calls; further: on the % scale 0 is the no-effect control and ±100 the full control effect
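Cells expressing the human receptor were seeded at 1500 cells/well, incubated overnight at 37 degrees C in 5% CO2, then exposed to library compounds with dopamine controls for 90 minutes at 37 degrees C before luminescent detection.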
D3 ag = D3 dopamine receptor (human) agonism. AID 652048. max activation, %. P35462. D3R DiscoveRx beta-arrestin cells, luminescence, 90 min. actives 0.58% (n = 410,000); in the data active means max activation above about 30%; further: 0% is about no effect
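Agonist mode: compounds and dopamine controls were applied to plated cells for 90 min at 37 degrees C after an overnight attachment at 1500 cells/well. Luminescent read-out followed 30 - 60 minutes at room temperature with DiscoveRx detection reagent.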
PTHR1 ag = activates the human parathyroid hormone receptor PTHR1; HEK293 GP2 PTHR1 cells, GloSensor cAMP luminescence, 1 h; actives 0.075% (n = 410,000); Potency, µM (doses to about 115 µM), inactives show at the top dose activation, hits mostly activators; AID 743266; further: potency means the concentration at half of the fitted maximal effect; nearly all actives have a fitted effect of over 55% in size
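HEK-293-derived GP2 cells expressing PTHR1 and a GloSensor cAMP reporter, 3,000/well, plated overnight, given luciferin plus IBMX (each 0.5 mM as added) for 1 h at 37 °C, then compound for 1 h at 37 °C. Luminescence was read after 15 min at room temperature.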
* hit, by the source's call; i = inactive; ? = inconclusive; · = no result given; [ ] = remark or other dose. Unless noted, the call rests on the fitted dose curve; in most records, active means well fitted curve in the direction sought with a large enough effect; inconclusive means small, poorly fitted or top-dose-only effect, or another doubt; inactive means no such curve, though single readings can be large; an effect the other way counts as inactive or inconclusive.

SMILES | BRCA1 expr up | RGS4 inhibitor | B2AR arrestin | D3 antag | D3 ag | PTHR1 ag
CCCOC(=O)c1c(NC(=O)C2c3ccccc3Oc3ccccc32)sc2c1CCC(C)C2 (stereo not given) | · | -15% | · | · | -7 | -33%
O=C(O)CC1S/C(=N\N=C2\C(=O)Nc3ccccc32)N(c2ccc(O)cc2)C1=O (stereo not given) | -21% | -8% | 0% | -20 | 22 | i
Cc1ccc(NC(=O)Cn2c(=O)n(Cc3nc(C)no3)c(=O)c3ccccc32)c(Cl)c1 | · | 21% | · | · | -16 | i
O=C(O)COCC(=O)NCc1csc2ccccc12 | 10% | -3% | 0% | 10 | 7 | i
CCn1c(-c2ccc(C(C)(C)C)cc2)n[nH]c1=S | -2% | ? | -1% | -30 | -7 | -11%
c1cnc(N2CCN(c3ncnc4c3oc3ccccc34)CC2)nc1 | · | · | 0% | · | · | ·
O=C1C=CC2(C=C1)O[C@H](Cc1ccccc1)[C@@H](Cc1ccccc1)O2 | -88% | ? | · | -109* | -30 | -44%
COCCNc1nc(Oc2ccc(C(N)=O)cc2)c2sccc2n1 | -15% | · | · | -2 | 43* | -23%
O=S(=O)(c1ccc(OCc2nc3ccccc3s2)c(Cl)c1)N1CCOCC1 | 46% | -26%[11.4 µM] | 0% | -76* | -13 | -1%[57.5 µM]
CCOC(=O)C1CCN(Cc2ccc(O)c3ncccc23)CC1 | -88% | -10% | ? | -93* | -19 | -2%[57.5 µM]
C=CC(=O)N1CCC[C@@H](n2nc(-c3ccc(Oc4ccccc4)cc3)c3c(N)ncnc32)C1 | -65%[92.2 µM] | · | · | · | · | ·
CC1CCN(Cc2c(C#N)c3ccccc3n2C)CC1 | 1% | -16% | 0% | -75* | 1 | i
CN1CCN(C2Cc3cc(F)ccc3Sc3ccc(Cl)cc32)CC1 (stereo not given) | -16% | -2% | · | -120* | -22 | i
COC(=O)c1sc(NC(=O)COc2ccccc2)nc1C | 7.9µM* | -11% | 0% | -2 | -2 | i
CNC(=S)Nc1cccc2[nH]ncc12 | 1%[1.84 µM] | -2% | 0% | 47 | 0 | -37%
CC(N=C1NS(=O)(=O)c2ccccc21)C(=O)NCCCc1ccccc1 (stereo not given) | -20% | -23% | 0% | -4 | -17 | i
CCCc1cc(=O)[nH]c(Nc2cc(OC)ccc2OC)n1 | -13% | 3% | 0% | -52* | -23 | i
O=C(Nc1ccc(F)c(Cl)c1)C1CC2CCC1C2 (stereo not given) | -5% | -3% | · | -9 | -4 | -22%
O=[N+]([O-])c1cccc(OCCN2CCC(Cc3ccccc3)CC2)c1 | 13% | -7% | -1% | -102* | -21 | i
COc1ccc(-c2noc(CN(C)C(=O)c3ccoc3C)n2)cc1OC | 16% | 35% | 0% | -12 | -8 | -20%
COc1cc(C(=O)NC(=S)NCc2ccncc2)cc(OC)c1OC | 4% | · | · | 0 | -9 | i
CC1=NN(C(N)=S)C(=O)C1N=Nc1ccc(F)cc1 (stereo not given) | 40% | -22% | 2.5µM* | -3 | -3 | -2%
CCOC(=O)Cn1c(=S)[nH]c2c(oc3ccc(Cl)cc32)c1=O | 1% | -10% | 0% | -68* | 0 | i
CC(C)(C)C(=O)O/N=C(\N)c1c(Cl)cccc1Cl | 7% | 0% | 0% | 1 | 5 | -4%
CCCC(=O)Nc1nnc(-c2ccco2)s1 | 33% | 32% | 0% | -66* | 4 | i
SMILES | BRCA1 expr up | RGS4 inhibitor | B2AR arrestin | D3 antag | D3 ag | PTHR1 ag
COc1cc(NC(=O)N2CCc3nc(Nc4cc(Cl)cc(Cl)c4)ncc3C2)cc(OC)c1OC | -62% | · | · | -16 | -1 | -68%
CCOC(=O)c1sc(NS(=O)(=O)c2ccccc2)nc1C | -2% | -2% | 0% | -60* | -15 | i
Cc1ccc(C)c(/C=C/C(=O)c2ccccc(=O)c2O)c1 | -82% | ? | ? | -51* | -19 | i
Cc1cc(C(=O)Nc2cccc([N+](=O)[O-])c2C)cs1 | 46% | 4% | -1% | -25 | -16 | -25%
Cc1nc(-c2ccc(NC(=O)C(C)(C)C)cc2)c(-c2ccccc2)o1 | 1% | -9% | 0% | 21 | 11 | -24%
FC(F)(F)c1ccccc1NC(=S)NC1CCN(Cc2ccccc2)CC1 | -1% | -9% | 0% | -58* | -20 | i
COc1cccc(CNC(=O)C2CC(=O)N(C3CCCCC3)C2)c1 (stereo not given) | 8% | 2% | 0% | -14 | -5 | i
COc1ccc(S(=O)(=O)NCCc2ccccc2)cc1OC | -8% | -3% | 0% | 9 | -3 | ?
Nn1c(SCc2ccccc2)nc2c(cnn2-c2ccccc2)c1=O | 3.2µM* | 5% | 0% | 1 | 8 | -44%
COc1ccc(CCNC(=O)CS(=O)(=O)Cc2nc(-c3cccc(Cl)c3)oc2C)cc1OC | -5% | 4% | · | · | 2 | -6%
CS(=O)(=O)N1CCCC(C(=O)c2cccc(Cl)c2)C1 (stereo not given) | 1% | -13% | -1% | -12 | -5 | i
c1csc(CSc2nc3ccccc3s2)c1 | 7.9µM* | -10% | 0% | -19 | -5 | -14%[57.5 µM]
CC(=O)c1ccc(S(=O)(=O)N2CCN(CCOc3ccc(Br)cc3)CC2)cc1 | -18% | 25% | 0% | -22 | 49* | -89%
CCC(CO)Oc1cc(NCc2ccccc2)c2ncn(C(C)C)c2c1 (stereo not given) | 3% | ? | 0% | 5 | 37* | i
COc1ccc(-c2csc(C(C)(O)c3cccc(OC)c3)n2)cc1 (stereo not given) | -19% | · | · | 16 | 6 | -28%
O=C(CN1CCCCC1)Nc1nc(-c2ccc(Cl)cc2)cs1 | 92% | 12% | 0% | -9 | -6 | -31%
O=C(CN1CCN(c2ccc(O)cc2)CC1)Nc1ccc2c(c1)OCCO2 | -1% | ? | 0% | 4 | 30* | -2%
CCOC(=O)[C@H]1[C@H]2COc3ccc(Br)cc3[C@@H]2N2C(=O)c3cc(OC)c(OC)cc3NC(=O)[C@@]12C | -23% | 12% | -1% | 6 | 5 | -47%
CCCCOc1ccc(S(=O)(=O)NC(=O)C2(C)CCN2C(=O)Cc2ccccc2Cl)cc1 (stereo not given) | 13% | · | · | -8 | -20 | -19%
CCOc1ccc(CCNC(=O)Cn2c(C)c3cnn(-c4ccccc4)c(=O)c3c2C)cc1 | 17% | -9% | · | · | -6 | i
Cc1ccc(CCNS(=O)(=O)c2ccc3c(c2)CC(C)N3C(=O)C2CCC2)cc1 (stereo not given) | · | -29% | · | · | 2 | i
